Reference: PubChem BioAssay (NCI)
About 83,000 compounds went through this panel and 20% of them were active in at least one assay; those are over-represented in the sample as a whole.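 Single-concentration screen, 48 h exposure, 96-well plates. Endpoint: percent growth. Below 10 = active.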 Activity calls are given as the source filed them.

What follows are compounds tested on KM12 colon (assay: NCI-60 one-dose screen, 48 h (100 = growth as untreated, 0 = no growth, -100 = all killed)). Settings: 10 µM unless noted.
Method: Growth inhibition of the KM12 human tumor cell line is measured as a screen for anti-cancer activity. Cells are grown in 96 well plates and exposed to the test compound for 48 hours. Compounds are tested at a single concentration, which is 10^-5 M for most compounds. The reported endpoint is percent growth (GI% or GIPRCNT), where numbers from 0 - 100% represent growth inhibition, and numbers from -100% - 0 represent cell death. For example, a value of 40 represents 60% growth inhibition. A value of 0 means no net growth occurred over the course of the experiment. A value of -40 indicates 40% of cells at the beginning of the experiment died by the end of the experiment. A value of -100 means all cells are dead at the end of the experiment.
NCI-60 Human Tumor Cell Lines Screen was performed using the standard one-dose NCI protocol, which is described in more detail at https://dtp.cancer.gov/discovery_development/nci-60/default.htm.
Compounds with GIPRCNT values below 10 were considered active. Activity score was based on GIPRCNT using the following formula: […]
Score is 0 for GIPRCNT values of 100 or above, 50 for GIPRCNT values of 0, and 100 for GIPRCNT values of -100.
O=C(N/N=C/c1ccccc1Cl)c1ccccc1Nc1ccnc(C(F)(F)F)c1 was tested, and the growth was 10.4% (inactive).
In the case of COc1ccc(-c2ccc(-c3ccc(C(=N)N)nc3)s2)cc1, the growth is reported as -73.7% (active).
In the case of CCOC(=O)CC1CSC(N/N=C/c2ccc(O)cc2)=N1 (stereo not given), the growth is reported as 100% (inactive).
With C=C(c1ccc(C(=O)O)c(F)c1)c1cc2c(cc1C)C(C)(C)C=CC2(C)C the growth was 66.6% (inactive).
For CCOC(=O)c1c(N)sc2cc(O)ccc12, the growth was 89.1% (inactive).
In the case of C1=C2CCCC3=Cc4ccccc4OC23Oc2ccccc21, the growth is reported as 19.8% (inactive).
With COc1cc(/C=N/NC(=O)c2ccc3nc(-c4ccc(Cl)cc4)[nH]c3c2)cc(OC)c1OC the growth was 61.8% (inactive).
For N#CC1=C(N)Oc2c(ccc3ccccc23)C1c1cc2ccccc2n2nnnc12 (stereo not given), the growth was 18.1% (inactive).
Cc1ccc(C2(C)NC(=O)N(CC(=O)Nc3cccc(C)c3)C2=O)cc1 (stereo not given) was tested, and the growth was 96.6% (inactive).
With CC(=O)O[C@H]1CC[C@@]2(C)C(=CC[C@@H]3[C@@H]2CC[C@]2(C)C(Cl)=C(c4nc5ccc(Cl)cn5c4NC(C)(C)C)C[C@@H]32)C1 the growth was 94.5% (inactive).
In the case of O=C(Nc1ncc(Cc2ccccc2Cl)s1)c1ccc2c(c1)OCCO2, the growth is reported as 6.53% (active).
For CCn1c2ccccc2c2cc(C(O)c3cccc4ncccc34)ccc21 (stereo not given), the growth was 8.55% (active).
For Cc1ccc2c(c1)CC(O)CC1C(=O)N(CCO)CC(=O)N21 (stereo not given), the growth was 105% (inactive).
CN(C)CCCN(CCC1CCCCC1)CCC1CCCCC1 was tested, and the growth was 12% (inactive).
With COc1ccc(-n2c(=O)n(-c3ccc(-c4nc5ccc(F)cc5s4)cc3)c(=O)c3cccnc32)cc1 the growth was 102% (inactive).
CC(C)(C)[C@H](OCc1cn([C@H]2C[C@@H](O)[C@@H](CO)O2)c(=O)[nH]c1=O)c1ccc(C#Cc2ccccc2)cc1[N+](=O)[O-] was tested, and the growth was 84.9% (inactive).
CCN1C(=O)N(CC)C2C1NC(=S)N2/N=C/C=C/c1cccs1 (stereo not given) was tested, and the growth was 18.5% (inactive).
With COc1cccc2cc(N(C)c3nc(C)nc4c3CCC4)ccc12 the growth was 0.0953% (active).
CC(C)n1nc(-c2ccc3oc(N)nc3c2)c2c(N)ncnc21 was tested, and the growth was -0.425% (active).
With CCCCCN(CCCCC)CC(O)c1c(Cl)ccc2ccccc12 (stereo not given) the growth was 75.9% (inactive).
For COc1ccc(-c2cc(-c3ccc(Nc4nc(Nc5ccc(Cl)cc5)nc(Nc5ccc(Cl)cc5)n4)cc3)no2)cc1, the growth was 82% (inactive).
For COc1cccc(-c2nn(-c3ccccc3)cc2-c2ccnc(-c3cccnc3)c2)c1, the growth was 94.7% (inactive).
For COc1cc(-c2ccc(-c3ccc(C(=N)N)s3)s2)cc(OC)c1OC, the growth was 27.7% (inactive).
For COc1ccc2c(O)cc3c(c2c1)[C@H](CCl)CN3C(=O)c1cc2cc(NC(=O)CCN3CCOCC3)ccc2[se]1, the growth was -57.4% (active).
For CN(C)CCOc1ccc(/C(=C(/CCCCCCCCCC[P+](c2ccccc2)(c2ccccc2)c2ccccc2)c2ccccc2)c2ccccc2)cc1, the growth was -80.9% (active).
For Nc1ccc(N)c2c1C(=O)c1cccc([N+](=O)[O-])c1C2=O, the growth was 42% (inactive).
CCOC(=O)c1cnc2sc(-c3ccc(OC)cc3)nc2c1Cl was tested, and the growth was 90.7% (inactive).
In the case of O=C(OCc1ccc2c(Br)cc(Br)c(O)c2n1)N1CCN(C(=O)c2cc3ccccc3[nH]2)CC1, the growth is reported as 29.5% (inactive).
COc1ccc(S(=O)(=O)N(C)c2oc(-c3ccc(Cl)cc3)nc2C#N)cc1 was tested, and the growth was 56.6% (inactive).
With N=C(N)c1ccc(-c2ccc(-c3ccc(Cl)cc3Cl)s2)nc1 the growth was -31.5% (active).
COc1ccc(C(=O)/C=C/Nc2cc(-c3ccccc3)nn2-c2ccccc2)cc1 was tested, and the growth was 99.9% (inactive).
In the case of O=C(Nc1ccc2[nH]ncc2c1)c1csc(Nc2ccccc2)n1, the growth is reported as 27.7% (inactive).
Cc1ccc(C2=Nc3c(N)nc(N)nc3NC(c3cccc(Nc4ccnc5cc(C(F)(F)F)ccc45)c3)C2)cc1 (stereo not given) was tested, and the growth was 15% (inactive).
For O=C1/C(=C/c2ccc(Br)cc2)COc2ccc(O)cc21, the growth was 26.8% (inactive).
In the case of COc1cc(CNC(=O)CCCC/C=C/C(C)C)ccc1OCc1cn(-c2ccc(C(F)(F)F)cc2)nn1, the growth is reported as 81.2% (inactive).
[2H]C([2H])([2H])Oc1ccc(/C=C/C(=O)/C=C(/C=C/c2ccc(OC([2H])([2H])[2H])c(OC([2H])([2H])[2H])c2OC([2H])([2H])[2H])OB(F)F)c(OC([2H])([2H])[2H])c1OC([2H])([2H])[2H] was tested, and the growth was 81.3% (inactive).
For C=C(CNCCc1ccc(O)cc1)[C@@H]1CC[C@]2(CO)CC[C@]3(C)[C@H](CC[C@@H]4[C@@]5(C)CCC(N)C(C)(C)[C@@H]5CC[C@]43C)[C@@H]12 (stereo not given in full), the growth was -60.6% (active).
For O=C1c2c(c3c4cccnc4[nH]c3c3ccc4ccccc4c23)C(=O)N1O, the growth was 50.2% (inactive).
COC(=O)CNC(=O)c1ccc(NC(=O)c2[nH]c(C)c(Cl)c2Cl)c(O[C@H]2CCNC2)c1 was tested, and the growth was 104% (inactive).
In the case of Cc1ccc(OCCOCCOCCOCCOc2ccc(C)n(O)c2=S)c(=S)n1O, the growth is reported as 18.6% (inactive).
